TRHR agonist: TRH receptor (human) agonism; P34981; TRHR cells, calcium flux fluo-8, FDSS agonist mode; activation, % at 2 µM; 0.18% of 360,000 active; note: 0% is about no effect
Target sequence (P34981 whole entry, looked up): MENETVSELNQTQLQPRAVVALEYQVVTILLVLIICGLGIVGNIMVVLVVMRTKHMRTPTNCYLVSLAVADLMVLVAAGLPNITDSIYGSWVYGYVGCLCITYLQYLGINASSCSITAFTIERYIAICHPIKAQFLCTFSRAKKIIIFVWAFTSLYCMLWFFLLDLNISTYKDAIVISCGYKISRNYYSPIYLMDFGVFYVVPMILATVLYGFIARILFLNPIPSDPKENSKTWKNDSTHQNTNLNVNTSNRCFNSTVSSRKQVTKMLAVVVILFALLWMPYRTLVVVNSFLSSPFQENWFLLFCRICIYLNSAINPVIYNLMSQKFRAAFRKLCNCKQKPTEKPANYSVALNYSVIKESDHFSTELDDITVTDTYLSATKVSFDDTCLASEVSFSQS
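TRHR-expressing cells loaded with fluo-8 calcium dye; 23 nL library compound pin-transferred, kinetic FDSS fluorescence (Ex 480/Em 530) recorded about 180 s for agonist-induced calcium release, before a 10 nM TRH EC20 addition for potentiator mode.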
TRHR PAM: allosteric enhancers of human TRH receptor; 0.66% of 360,000 active; AID 493056; TRHR cells, fluo-8 calcium fluorescence, EC20 TRH enhancement; P34981; enhancement, % at 2 µM; in the data active = enhancement above about 30%; note: 0% is about no effect
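Enhancer read-out: after compound pinning and an initial kinetic agonist-mode read, an EC20 of TRH (10 nM final) was injected and fluo-8 calcium signal (Ex 480/Em 530) followed at 1 s/cycle for 100 cycles in TRHR-expressing cells.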
D1 agonist: human D1 receptor agonism; P21728; HEK293 T-REx D1 cells, calcium flux, agonist mode; activation, % at 2 µM; 1% of 360,000 active; AID 504660; note: 0% is about no effect
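Tetracycline-induced HEK293 TREx D1 cells, force-coupled to calcium signalling, were dye-loaded with a no-wash calcium kit. Compound was pin-added after a 10 s baseline. Fluorescence was read kinetically at 1 cycle/s for 180 s, with calcium rises flagged as agonism.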
D1 PAM: potentiators of human D1 dopamine receptor; HEK293 TREx D1 cells, calcium flux, dopamine EC20 potentiation; potentiation, % at 10 µM; 0.036% of 360,000 active; in the data active = potentiation above about 30%; note: 0% is about no effect
D1 antagonist: human D1 dopamine receptor antagonism; P21728; 3.2% of 360,000 active; HEK293 TREx D1 cells, calcium flux, dopamine EC80; hits give low values; activity change, negative = inhibition, % at 10 µM; AID 504652; in the data active = activity change below about -30%; note: % is set by controls: 0 for no effect and ±100 for the full control effect
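Kinetic fluorescence of a calcium dye serves as the read-out. D1-expressing Hek293 Trex cells, induced overnight at 30 C, are exposed to compound for 180 s before an EC80 dopamine addition, then read 180 s further.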
The depositor's hits bear a star; · = no result given; ! = not active in a repeat. Shown are actives, neighbours in structure and some others; about 4.6% of the full set was active somewhere. Cut-off read from the data, not from the text of the source, unless noted: active = activation above about 30%; inactive = the rest.

SMILES | TRHR agonist | TRHR PAM | D1 agonist | D1 PAM | D1 antagonist
CCC(C)n1c(=N)c(C(=O)NC2CCCCC2)cc2c(=O)n3ccccc3nc21 (configuration not stated) | 0 | -5 | -3 | -2 | 24
O=c1c2cc(NC(=S)NC3CC3)ccc2nc2n1CCCCC2 | 0 | -5 | 4 | -4 | -38*
COc1cccc(C(=O)NC(=O)Nc2ccc(-n3nc(C(F)(F)F)cc3C(F)(F)F)cc2)c1 | 2 | 2 | -1 | -3 | 1
COc1cccc(C(=O)C2CCCN(C(=O)CCc3scnc3C)C2)c1 (configuration not stated) | 1 | -10 | 4 | -3 | -13
CCN(C(=O)CN(C)S(=O)(=O)c1ccc2c(c1)c(=O)n(C)c(=O)n2C)c1ccc(OC)cc1 | 0 | 28 | 0 | -2 | -5
COc1ccc(N(C(C)C(=O)NCCSCc2cccc(Cl)c2)S(C)(=O)=O)cc1 (configuration not stated) | -1 | 4 | 3 | -10 | -7
NC(=O)c1ccc(NC(=O)CSc2nnc(C3CCCCC3)n2N)cc1 | 0 | -8 | 2 | 2 | 12
O=C(c1cccc(S(=O)(=O)N2CCOCC2)c1)N(CCO)Cc1ccccc1 | 0 | -5 | 0 | -7 | -33*
OC(CCCN1CCCCC1)(c1ccccc1)c1ccccc1 | 0 | 4 | 3 | -3 | -34*
CCOc1cccc(C2c3c(oc4cc(C)c(C)cc4c3=O)C(=O)N2c2nc(C)c(C)s2)c1 (configuration not stated) | 1 | 6 | -1 | -1 | 3
COc1cc(C(=O)NCc2ccccc2)ccc1OC(F)F | -1 | 4 | 3 | 6 | -17
CN(C)CCCOc1ccc2c(c1)Sc1ccccc1CC2=O | -1 | 6 | 79* | -6 | -60*
CSc1cccc(NC(=O)CCCOc2ccc(Cl)cc2C)c1 | 1 | 5 | 6 | -3 | 0
CC1(C)Cc2c(sc(NC(=O)c3ccc(C(=O)c4ccccc4)cc3)c2C(N)=O)C(C)(C)N1 | 3 | 9 | 112* | -9 | 3
COCCn1c(C)cc(O)c(C(c2ccccc2OC)N2CCN(c3ccccc3)CC2)c1=O (configuration not stated) | 0 | 45* | 0 | -3 | -23
CCc1nn2c(=O)cc(COC(=O)c3ccccc3NC(=O)COc3ccc(C)c(C)c3)nc2s1 | 0 | 4 | 0 | 0 | 2
CN1CCN(CC#CC(C)(O)C2CC3C=CC2C3)CC1 (configuration not stated) | 0 | 4 | 4 | -1 | -74*
O=C(Cc1ccccc1)Nc1cccc(-c2cn3cccnc3n2)c1 | 0 | -1 | 0 | -2 | 19
O=[N+]([O-])c1cccc(-c2ccc(C(=S)N3CCOCC3)o2)c1 | 0 | 4 | 0 | -2 | -35*
CCOC(=O)c1c(NC(=S)NCc2ccccc2)sc2c1CCN(C(=O)OCC)C2 | 1 | -14 | 3 | -2 | -40*
O=C(c1cccc(C(F)(F)F)c1)N1CCCC1 | 0 | 3 | 1 | -4 | 2
CS(=O)(=O)c1ccc2nc(NC(=O)c3ccc(=O)[nH]c3)sc2c1 | -1 | 3 | 2 | 0 | -6
O=C(c1ccc(F)cc1)N1CCN(c2ccccn2)CC1 | 0 | 30* | 0 | -8 | -10
CCOc1ccc(N2CC(NC(=O)C3CCCC3)CC2=O)cc1 (configuration not stated) | 0 | -13 | -3 | 6 | ·
CC(C)c1nnc(N2C(=O)C(O)=C(C(=O)c3cccs3)C2c2ccccc2)s1 (configuration not stated) | 169* | 3 | 270* | 2 | ·
SMILES | TRHR agonist | TRHR PAM | D1 agonist | D1 PAM | D1 antagonist
CCOc1cc(CNCCO)cc(Br)c1OCc1ccccc1 | 0 | -3 | 8 | -7 | ·
COC(=O)c1ccccc1NC(=O)Cn1cnc([N+](=O)[O-])c1 | -1 | -2 | 5 | -1 | -89*
O=C(c1cc2c(=O)n3ccccc3nc2s1)N1CCN(Cc2ccc3c(c2)OCO3)CC1 | 0 | -3 | 0 | -1 | -31*
COc1ccc2c(=O)c(Oc3ccc(C(=O)O)cc3)c(C(F)(F)F)oc2c1 | 0 | -12 | 3 | -7 | -30*
CC/C(=N/N=C(\CC)c1ccccc1)c1ccccc1 | 0 | 8 | 0 | -2 | -46*
CC1CCCC(C)N1C(=O)COC(=O)CNC(=O)c1ccc(Cl)cc1Cl (configuration not stated) | 0 | 34* | 4 | -5 | -4
COc1cccc(CN2C(=O)c3ccccc3Sc3ccc(C(=O)NCCc4ccc(Cl)cc4)cc32)c1 | 2 | 18 | 8 | 0 | 4
CCCNC(=O)C/C(C)=N/NC(=O)COc1ccc(C)cc1Br | 0 | 20 | 20 | 3 | -7
